Most compounds without a hit are left out; they make up all but 5.6% or so of the library.
ALR H2O2 inh – inhibitors of human ALR sulfhydryl oxidase, primary screen, biochemical, H2O2 detection, HRP-luminol luminescence, single point. FAD-linked sulfhydryl oxidase ALR (Homo sapiens), P55789. purified ALR, DTT oxidation. inhibition, % (test concentration not listed). 290,000 compounds, 3.8% hits;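 active = mean replicate inhibition above about 79%, with every replicate also reaching it, limit read from the data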
Target sequence (P55789 whole entry, looked up): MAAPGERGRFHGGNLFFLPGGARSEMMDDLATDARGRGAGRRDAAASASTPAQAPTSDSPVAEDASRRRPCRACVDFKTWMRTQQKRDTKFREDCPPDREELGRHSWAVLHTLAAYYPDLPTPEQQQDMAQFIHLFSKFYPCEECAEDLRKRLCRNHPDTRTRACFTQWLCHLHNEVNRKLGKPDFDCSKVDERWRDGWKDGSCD
M18AAP inhibitor – PfM18AAP inhibitors, malaria aminopeptidase, primary screen, biochemical, QFRET, recombinant enzyme; 290,000 compounds, 1.2% hits; H-Glu-NHMec fluorogenic cleavage; AID 1822, 2009; inhibition, % at 7.35 µM; M18 aspartyl aminopeptidase (Plasmodium falciparum 3D7);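 active = inhibition above the campaign mean inhibition over all tested compounds plus 3 SD, cut at about 28% in these data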
Cardio protect – cardioprotection against H2O2-induced cell death, primary screen, uHTS, H9c2 cells, ATPLite luminescence; H9c2 cardiomyocytes, H2O2 injury protection, 2 h; protection from H2O2 cell death, % at 20 µM; 360,000 compounds, 0.63% hits; AID 588492, 2011;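 active = compounds giving at least 50% protection of heart cells from peroxide-induced death in the single-dose screen, raw or plate-pattern-corrected value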
PfGluPho inh – PfG6PD enzyme inhibitors, primary screen, biochemical, fluorescence intensity, uHTS; glucose-6-phosphate dehydrogenase-6-phosphogluconolactonase (Plasmodium falciparum 3D7); inhibition, % at 20 µM; 350,000 compounds, 0.78% hits; PfGluPho enzyme, NADPH resazurin-diaphorase fluorescence; AID 504690, 2011;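 active = inhibition reaching at least a set limit at 20 µM in the primary screen, cut at about 59% in these data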
PHOSPHO1 block – PubChem AID 1565; Phosphoethanolamine/phosphocholine phosphatase (Homo sapiens), Q8TCT1; recombinant PHOSPHO1, absorbance phosphatase assay; inhibition, % at 13.3 µM; 290,000 compounds, 1.1% hits; in the data active = inhibition above about 60%
Target sequence (Q8TCT1 whole entry, looked up): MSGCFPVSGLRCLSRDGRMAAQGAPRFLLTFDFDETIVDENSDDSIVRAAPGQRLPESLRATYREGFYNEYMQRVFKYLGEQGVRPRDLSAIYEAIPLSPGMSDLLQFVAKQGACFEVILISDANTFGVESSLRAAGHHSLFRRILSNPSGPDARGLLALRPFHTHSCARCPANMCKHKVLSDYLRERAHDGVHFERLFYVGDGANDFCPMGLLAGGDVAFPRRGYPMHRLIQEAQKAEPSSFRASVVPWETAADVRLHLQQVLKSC
Numbers stand for hits.

Cc1nc(N)sc1-c1csc(NCc2ccccc2)n1 was read as ALR H2O2 inh inactive, M18AAP inhibitor inactive, Cardio protect inactive, PfGluPho inh inactive and PHOSPHO1 block 67.3.
NC(=O)c1ccc(N=Cc2ccc([N+](=O)[O-])s2)cc1 was read as ALR H2O2 inh inactive, M18AAP inhibitor inactive, Cardio protect inactive, PfGluPho inh 72.3 and PHOSPHO1 block inactive.
`Cc1csc(NC(=O)CSCC(=O)Nc2ccccc2)n1` gave ALR H2O2 inh 92.3, M18AAP inhibitor inactive, Cardio protect inactive, PfGluPho inh inactive and PHOSPHO1 block inactive.
Screening CCC(=O)N(C)CCc1cc2c(c(OC)c1/C=N/NC(=O)[C@H]1C[C@@H]1c1ccccc1)OCO2 returned M18AAP inhibitor inactive, Cardio protect inactive, PfGluPho inh inactive and PHOSPHO1 block inactive.
`O=C(O)COc1ccccc1-c1nc(-c2ccccc2)c(-c2ccccc2)[nH]1` gave ALR H2O2 inh 98, M18AAP inhibitor inactive, Cardio protect inactive, PfGluPho inh inactive and PHOSPHO1 block inactive.
For O=C(NCc1cccnc1)C1CC(c2ccc(Cl)c(Cl)c2)=NO1 (stereo not given) the results were ALR H2O2 inh inactive, M18AAP inhibitor inactive, Cardio protect inactive, PfGluPho inh inactive and PHOSPHO1 block inactive.
For CC[n+]1c(/C=C/Nc2ccccc2)oc2ccccc21 the results were ALR H2O2 inh inactive, M18AAP inhibitor inactive, Cardio protect inactive, PfGluPho inh inactive and PHOSPHO1 block 101.
Cc1cccc(C2c3[nH]c4ccccc4c3CCN2C(=O)c2ccc(=O)[nH]c2)n1 (stereo not given) was read as ALR H2O2 inh inactive, M18AAP inhibitor inactive, Cardio protect inactive, PfGluPho inh inactive and PHOSPHO1 block inactive.
`O=C(NNC(=S)NC(=O)c1cccnc1)c1ccc(F)cc1` gave ALR H2O2 inh 97.6, M18AAP inhibitor inactive, Cardio protect inactive, PfGluPho inh inactive and PHOSPHO1 block 85.0.
CC(=O)Nc1sc(N)nc1-c1ccccc1 was read as ALR H2O2 inh inactive, M18AAP inhibitor inactive, Cardio protect inactive, PfGluPho inh inactive and PHOSPHO1 block 80.3.
COc1cccc(/C=C/C(=O)Nc2ccc3c(c2)OCCO3)c1OC was read as ALR H2O2 inh inactive, M18AAP inhibitor inactive, Cardio protect inactive, PfGluPho inh inactive and PHOSPHO1 block inactive.
For COc1ccc(-c2csc(NC(=O)[C@H](C)N3C(=O)C4CC=CCC4C3=O)n2)cc1OC (stereo not given in full) the results were ALR H2O2 inh 91.4, Cardio protect inactive and PfGluPho inh inactive.
Screening COc1ccc(S(=O)(=O)N2CC(C)N(C(=O)N(C)C)C2C)cc1 (stereo not given) returned ALR H2O2 inh inactive, M18AAP inhibitor inactive, Cardio protect inactive, PfGluPho inh inactive and PHOSPHO1 block inactive.
For O=C(Cc1ccccc1)NCC(=O)OCC(=O)c1ccccc1Cl the results were ALR H2O2 inh 77.1, M18AAP inhibitor inactive, Cardio protect inactive, PfGluPho inh inactive and PHOSPHO1 block inactive.
`CCc1ccccc1N/N=C(/C)c1c(O)cc(C)oc1=O` gave ALR H2O2 inh 98.1, M18AAP inhibitor inactive, Cardio protect inactive, PfGluPho inh inactive and PHOSPHO1 block inactive.
`CC(=O)Nc1cncc(-c2ccccc2N(C)C)n1` gave Cardio protect inactive.
Oc1cccc(/C=N/Nc2nn3cnnc3c3ccccc23)c1 was read as ALR H2O2 inh inactive, M18AAP inhibitor inactive, Cardio protect inactive, PfGluPho inh inactive and PHOSPHO1 block inactive.
COc1ccc(NS(=O)(=O)c2ccc3c(c2)NC(=O)C(C)S3)cc1 (stereo not given) was read as ALR H2O2 inh inactive, M18AAP inhibitor inactive, Cardio protect inactive, PfGluPho inh inactive and PHOSPHO1 block inactive.
`CN(C)c1ccc(NC(=O)CSc2nnc(-c3cnccn3)n2C)cc1` gave ALR H2O2 inh 99, M18AAP inhibitor inactive, Cardio protect inactive, PfGluPho inh inactive and PHOSPHO1 block inactive.
CCCc1cc(-c2ccc(O)c(OCC)c2)c(C#N)c(N)n1 was read as ALR H2O2 inh inactive, M18AAP inhibitor inactive, Cardio protect inactive, PfGluPho inh inactive and PHOSPHO1 block inactive.
C/C(=N/NC(=O)c1cc2ccccc2cc1O)C1C(=O)c2ccccc2C1=O was read as ALR H2O2 inh inactive, M18AAP inhibitor inactive, Cardio protect inactive, PfGluPho inh inactive and PHOSPHO1 block inactive.
Screening COCc1cc(C)nc(N2CCN(c3ccccc3)CC2)c1C#N returned ALR H2O2 inh 94.7, M18AAP inhibitor inactive, Cardio protect inactive, PfGluPho inh inactive and PHOSPHO1 block inactive.
O=C(CSCc1ccccc1Br)NNC(=S)NCc1ccco1 was read as ALR H2O2 inh inactive, M18AAP inhibitor 29.1, Cardio protect inactive, PfGluPho inh inactive and PHOSPHO1 block inactive.
`O=C(O)c1ccc2c(c1)S(=O)(=O)c1cc(Cl)ccc1C2=O` gave ALR H2O2 inh inactive, Cardio protect inactive and PfGluPho inh inactive.
`O=C1NCC2=C1C(c1ccccc1)Nc1ccccc1N2` (stereo not given) gave ALR H2O2 inh inactive, M18AAP inhibitor inactive, Cardio protect inactive, PfGluPho inh inactive and PHOSPHO1 block inactive.
Cc1c(CC(=O)N2CCN(C(=O)C3COc4ccccc4O3)CC2)c(=O)oc2cc(O)ccc12 (stereo not given) was read as ALR H2O2 inh inactive, M18AAP inhibitor inactive, Cardio protect inactive, PfGluPho inh inactive and PHOSPHO1 block inactive.
Screening CCCn1c(C)cc(C(=O)CSc2nc3ccccc3c(=O)n2Cc2ccco2)c1C returned ALR H2O2 inh 99.1, M18AAP inhibitor inactive, Cardio protect inactive, PfGluPho inh inactive and PHOSPHO1 block inactive.
`CCc1nc2ccc(C(=O)N(C)Cc3ccco3)cn2c1N(C)CCCc1ccccc1` gave Cardio protect inactive.
Screening CCN(CC)S(=O)(=O)c1cccc(C(=O)N/N=C(\C)c2ccc(O)cc2O)c1 returned ALR H2O2 inh 86, M18AAP inhibitor inactive, Cardio protect inactive, PfGluPho inh inactive and PHOSPHO1 block inactive.
CCc1ccc(NC(=O)N2CCCCCC2)cc1 was read as ALR H2O2 inh inactive, M18AAP inhibitor inactive, Cardio protect inactive, PfGluPho inh inactive and PHOSPHO1 block inactive.
`C[C@@H]1CN([C@H](C)CO)C(=O)CCCn2cc(nn2)CO[C@H]1CN(C)S(=O)(=O)c1ccc(C#N)cc1` gave Cardio protect inactive and PfGluPho inh inactive.
For Cc1ccc(CN2CCN(C(=O)c3ccncc3)CC2)cc1 the results were ALR H2O2 inh inactive, M18AAP inhibitor inactive, Cardio protect inactive, PfGluPho inh inactive and PHOSPHO1 block 68.
N#Cc1c(N)n[nH]c1-c1cc2c([nH]1)CCCC2 was read as ALR H2O2 inh 98.4, M18AAP inhibitor inactive, Cardio protect inactive, PfGluPho inh inactive and PHOSPHO1 block inactive.
CCC(=O)N/N=C/c1ccc(-c2ccc([N+](=O)[O-])cc2)o1 was read as ALR H2O2 inh inactive, M18AAP inhibitor inactive, Cardio protect inactive, PfGluPho inh inactive and PHOSPHO1 block inactive.
For O=C(Nc1nc(-c2ccccn2)cs1)c1cc(S(=O)(=O)N2CCOCC2)ccc1F the results were Cardio protect 59 and PfGluPho inh inactive.

High-throughput results: PubChem BioAssay, several laboratories
